Screening results: PubChem, National Center for Advancing Translational Sciences (NCATS)
TGFb inhibitor: inhibitors of TGF-b signaling; HepG2 CAGA-GFP TGF-b/SMAD3 reporter, GFP fluorescence, 18 h; TGF-beta stimulated, 500 pg/mL final; Potency, µM (series often up to 46.1 µM), inactives show top-dose activity, negative = inhibition, hits mostly inhibitors; 1.2% of 410,000 active; also: potency is read from the fitted curve at half-maximal effect; % is scaled to controls: 0 for no effect and ±100 for the full control effect; nearly all actives have a fitted effect of over 65% in size
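HEPG2 CAGA-GFP cells (1000/well, DMEM with 1% FBS) were pre-incubated 2 h at 37 degrees C, given compound by pin tool, then stimulated with TGF-beta at 500 pg/mL final for 18 h before per-cell GFP fluorescence imaging.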
IL-1B inflam inh: inflammasome signaling inhibition, IL-1 beta readout | THP-1 LPS/ATP IL-1B secretion, AlphaLISA, 16 h; hits give low values | activity change, % at 57.5 µM | AID 743279 | 4.7% of 360,000 active; in the data active = activity change below about -50%; inconclusive = mostly about -30% to -49%; also: % is scaled to controls: 0 for no effect and ±100 for the full control effect
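THP-1 cells pretreated 1 hr with compounds (up to 57.5 uM final), then stimulated with LPS (250 ng/mL final) plus ATP (1.25 mM final); secreted IL-1B measured by AlphaLISA after 16 hr, decreased signal indicating inhibition.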
TDP1 cell CPT: DT40-hTDP1 cell growth loss with CPT; 12% of 420,000 active; Potency, µM (top dose mostly 46.2 µM), for inactives: at the highest dose activity change, negative = growth inhibition, hits mostly inhibitors; chicken DT40 Tdp1-/-;hTDP1 cells + 20 nM CPT, ATP luminescence, 48 h; also: potency is read from the fitted curve at half-maximal effect; % is scaled to controls: 0 for no effect and ±100 for the full control effect; nearly all actives have a fitted effect of over 55% in size
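Chicken DT40 Tdp1-/- cells complemented with human TDP1, 400 cells/well, exposed to compounds plus 20 nM camptothecin for at least 48 h at 37 C; viability read as ATP content by CellTiter-Glo luminescence.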
HepG2 viability: kills HepG2 cells in TGF-b inhibitor counter-screen; Potency, µM (doses to about 46.1 µM), for inactives: at the highest dose activity change, negative = cytotoxicity, hits mostly cytotoxic; HepG2 CAGA-GFP viability, ATP luminescence, 18 h; 0.76% of 410,000 active; also: potency is read from the fitted curve at half-maximal effect
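CellTiter-Glo luminescence gave cytotoxicity after 18 hours at 37 degrees C. The cells were HepG2 CAGA-GFP in 1% FBS DMEM, stimulated with 500 pg/mL TGF-beta after compound addition. %Activity was normalised to no-cell wells (complete cell-killing) and DMSO (no toxicity), and curves were fitted and classified.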
DT40 TDP1 no CPT: qHTS for Inhibitors of human tyrosyl-DNA phosphodiesterase 1 (TDP1): qHTS in cells in absence of CPT | DT40 Tdp1-/- hTDP1 cells, no CPT, ATP luminescence, 48 h | Potency, µM (highest dose often 46.2 µM), for the others: top-dose activity change, negative = growth inhibition, actives largely listed as inhibitors | 15% of 420,000 active | AID 686978, 2013; also: potency is read from the fitted curve at half-maximal effect; % is scaled to controls: 0 for no effect and ±100 for the full control effect; nearly all actives have a fitted effect of over 55% in size
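Seeded 400 DT40-hTDP1 cells/well (vehicle DMSO, no 20 nM CPT); pinned compounds; ≥48 hr at 37 °C; CellTiter-Glo luminescence as viability measure.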
TDP1 inh: inhibitors of human tyrosyl-DNA phosphodiesterase TDP1. Q9NUW8. recombinant TDP1, AlphaScreen DNA substrate cleavage. Potency, µM (top dose mostly 130 µM), without a hit: at the highest dose activity change, negative = inhibition, actives largely listed as inhibitors. 0.28% of 350,000 active. AID 485290; also: potency is read from the fitted curve at half-maximal effect; % is scaled to controls: 0 for no effect and ±100 for the full control effect; nearly all actives have a fitted effect of over 40% in size
Target sequence (Q9NUW8 whole entry, looked up): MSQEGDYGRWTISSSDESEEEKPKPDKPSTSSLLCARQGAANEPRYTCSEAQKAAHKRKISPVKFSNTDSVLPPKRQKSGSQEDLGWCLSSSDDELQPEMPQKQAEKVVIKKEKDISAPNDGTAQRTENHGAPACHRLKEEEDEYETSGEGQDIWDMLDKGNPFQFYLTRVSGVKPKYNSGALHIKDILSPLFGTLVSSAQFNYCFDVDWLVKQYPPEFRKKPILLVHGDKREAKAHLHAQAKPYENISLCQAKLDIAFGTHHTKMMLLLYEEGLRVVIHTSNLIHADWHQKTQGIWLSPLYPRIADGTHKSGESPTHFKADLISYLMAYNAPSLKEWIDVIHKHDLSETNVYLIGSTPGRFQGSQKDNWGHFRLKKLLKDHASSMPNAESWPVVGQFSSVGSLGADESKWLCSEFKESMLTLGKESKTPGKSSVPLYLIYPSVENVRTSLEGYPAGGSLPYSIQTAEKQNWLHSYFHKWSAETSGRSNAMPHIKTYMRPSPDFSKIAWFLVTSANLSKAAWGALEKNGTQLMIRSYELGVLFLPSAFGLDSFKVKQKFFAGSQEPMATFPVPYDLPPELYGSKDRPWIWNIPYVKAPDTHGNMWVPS
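Tdp1 1 nM final; 15 min RT w/ cpd; substrate 15 nM, 5 min; beads 10 ug/ml, 10 min; AlphaScreen read. Neg ctrl: no enzyme.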
* hit, by the source's call; [ ] = another dose, or the depositor's remark. The list is not random: actives were taken first. Their share in the collection is about 18%. Unless noted, calls follow the shape of the dose curve; as a rule, active = well fitted curve in the direction sought with a large enough effect; inconclusive = small, poorly fitted or top-dose-only effect, or another doubt; inactive = no such curve, though single readings can be large; an effect the other way counts as inactive or inconclusive.

`Cc1ccc(-n2ncc(C(=O)NCCN3CCOCC3)c2C2CCN(C(=O)OC(C)(C)C)CC2)c(C)c1` gave TGFb inhibitor -11%, TDP1 cell CPT 0%, HepG2 viability -31%, DT40 TDP1 no CPT inconclusive and TDP1 inh 0%.
For COc1ccc(-c2cc(C(=O)Nc3cc(OC)cc(C(=O)Nc4cccc(C(F)(F)F)c4)c3)[nH]n2)cc1 the results were TGFb inhibitor inconclusive, IL-1B inflam inh 46, TDP1 cell CPT 2.3µM*, HepG2 viability -74%, DT40 TDP1 no CPT 2.6µM* and TDP1 inh -9%.
`Cc1cccc(CNc2nc(-c3ccccc3CN(C)C)nc3ccccc23)c1` gave TDP1 cell CPT 13µM*, DT40 TDP1 no CPT 5.2µM* and TDP1 inh 16%[56.1 µM].
Screening COc1ccc(-c2nnc(-c3cc4ccccc4oc3=O)o2)cc1 returned TGFb inhibitor -11%, IL-1B inflam inh -10, TDP1 cell CPT -5%, HepG2 viability -8%, DT40 TDP1 no CPT inconclusive and TDP1 inh 2%.
COc1ccc(C(=O)N2c3nc(-c4ccco4)nn3C3(CCCCC3)[C@@H]3CCCC[C@@H]32)cc1OC was read as TGFb inhibitor -36%, TDP1 cell CPT 16µM*, HepG2 viability 0%, DT40 TDP1 no CPT inconclusive and TDP1 inh 3%.
CCOC(=O)C1=C(CS(=O)(=O)c2ccc(Br)cc2)NC(=O)NC1c1ccccc1 (centres undefined) was read as TGFb inhibitor inconclusive, TDP1 cell CPT 21µM*, HepG2 viability -23%, DT40 TDP1 no CPT inconclusive and TDP1 inh 6%.
For COc1ccccc1C(=O)NC(=O)COC(=O)Cc1ccccc1[N+](=O)[O-] the results were TGFb inhibitor -1%, IL-1B inflam inh 16, TDP1 cell CPT inconclusive, HepG2 viability 2% and DT40 TDP1 no CPT inconclusive.
Screening CCOC(=O)c1cccc(NC(=O)c2cnn(-c3ccccc3)c2-n2cccc2)c1 returned TGFb inhibitor 0%, TDP1 cell CPT 26µM*, HepG2 viability -34%, DT40 TDP1 no CPT 21µM* and TDP1 inh -3%.
O=C(CCSCc1ccccc1Cl)NCc1ccc(F)cc1Cl was read as TGFb inhibitor inconclusive, TDP1 cell CPT inconclusive, HepG2 viability -32%, DT40 TDP1 no CPT inconclusive and TDP1 inh 3%.
For Cc1cccc(NC(=O)CSc2nc3ccc(NC(=O)COc4ccccc4F)cc3s2)c1 the results were TGFb inhibitor inconclusive, TDP1 cell CPT 16µM*, HepG2 viability -69%, DT40 TDP1 no CPT 6.5µM* and TDP1 inh 4%.
`COC(=O)c1cccc(Nc2nc3ccccc3nc2C)c1` gave TGFb inhibitor 3%, IL-1B inflam inh 13, TDP1 cell CPT 18µM*, HepG2 viability -11%, DT40 TDP1 no CPT inconclusive and TDP1 inh 1%.
Screening COc1cccc(NC(=S)/C(=C(\[O-])c2ccc(OC(F)F)cc2)[n+]2ccccc2)c1 returned TGFb inhibitor -10%, IL-1B inflam inh 26, TDP1 cell CPT 13µM*, HepG2 viability -8%, DT40 TDP1 no CPT 15µM* and TDP1 inh 6%.
Screening CCOC(=O)c1[nH]c(C)c(CCC(=O)Nc2ccc(C)cc2Cl)c1C returned TGFb inhibitor 1%, TDP1 cell CPT -30%, HepG2 viability 11%, DT40 TDP1 no CPT -27% and TDP1 inh 5%.
Screening CCOc1ccc(OCC)c(NC(=O)CN2CCC(NC(=O)c3cccc(F)c3)CC2)c1 returned TGFb inhibitor inconclusive, IL-1B inflam inh -12, TDP1 cell CPT 23µM*, HepG2 viability -29%, DT40 TDP1 no CPT 16µM* and TDP1 inh 6%.
Screening CCc1ccc(-n2nnc(-c3nc(-c4cccs4)no3)c2N)cc1 returned TGFb inhibitor 0%, TDP1 cell CPT -28%, HepG2 viability 6%, DT40 TDP1 no CPT inconclusive and TDP1 inh 3%.
Screening Cc1ccc(Nc2nc(-c3ccc(S(=O)(=O)N4CCOCC4)cc3)cs2)cc1Cl returned TGFb inhibitor -26%, IL-1B inflam inh -30, TDP1 cell CPT 4.6µM*, HepG2 viability -51%, DT40 TDP1 no CPT 6.5µM* and TDP1 inh 8%.
COc1ccc(OC)c(NC(=O)COC(=O)c2cc3c(s2)CCC3)c1 was read as TGFb inhibitor -7%, IL-1B inflam inh 61, TDP1 cell CPT -29%, HepG2 viability -11%, DT40 TDP1 no CPT 3% and TDP1 inh 2.8µM*.
`Cc1c(Cc2ccccc2)sc(NC(=O)Cc2ccccc2)c1C(N)=O` gave TGFb inhibitor -14%, IL-1B inflam inh -19, TDP1 cell CPT inconclusive, HepG2 viability 2% and DT40 TDP1 no CPT inconclusive.
For CCOc1cc(CNCCO)cc(Br)c1OCc1ccc(Cl)cc1Cl the results were TGFb inhibitor inconclusive, IL-1B inflam inh -101*, TDP1 cell CPT 16µM*, HepG2 viability 16µM*, DT40 TDP1 no CPT 15µM* and TDP1 inh 6%.
For C[C@H](O)[C@@H]1CN2CCc3c([nH]c4ccc(-c5ccc6c(c5)OCO6)cc34)[C@@H]2C[C@@H]1N(C)C(=O)Nc1cc(Cl)cc(Cl)c1 the results were TGFb inhibitor inconclusive, IL-1B inflam inh -16, TDP1 cell CPT 4.1µM*, HepG2 viability -95% and DT40 TDP1 no CPT 3.3µM*.
For COc1cccc(/C=C/C(=O)OCC(=O)c2ccc3c(c2)NC(=O)CO3)c1 the results were TGFb inhibitor -1%, IL-1B inflam inh -21, TDP1 cell CPT -18%, HepG2 viability 3%, DT40 TDP1 no CPT 3% and TDP1 inh -3%.
`CCc1ccc(C(=O)CSc2nc3ccccc3c(=O)[nH]2)cc1` gave TGFb inhibitor -8%, IL-1B inflam inh 51, TDP1 cell CPT 1.5µM*, HepG2 viability -19%, DT40 TDP1 no CPT 1.6µM* and TDP1 inh 2%.
Screening CC(NC(=O)C1CC1)c1nnc2n1CCN(Cc1cccc(F)c1F)CC2 (centres undefined) returned TDP1 cell CPT -2% and DT40 TDP1 no CPT -2%.
For O=C(c1n[nH]c2c1CCCC2)N1CCC(n2c(C3CCCO3)nc3ccccc32)CC1 (centres undefined) the results were TDP1 cell CPT -6%[9.04 µM] and DT40 TDP1 no CPT -26%.
CCC(C)c1ccc(S(=O)(=O)N2CCN(C(C)C(=O)NC3CCCC3)CC2)cc1 (centres undefined) was read as TGFb inhibitor -17%, IL-1B inflam inh -10, TDP1 cell CPT 15µM*, HepG2 viability -8%, DT40 TDP1 no CPT inconclusive and TDP1 inh 2%.
